# Data published in publication PMC7862700, “An all-to-all approach to the identification of sequence-specific readers for epigenetic DNA modifications on cytosine”.
# Tests used:
# Test in all cases: DAPPL (digital affinity profiling via proximity ligation, sequencing); 10 mM Tris-HCl pH 7.5, 50 mM NaCl, 1 mM DTT, 4% glycerol, room temperature, 30 min; GST-TFs on glutathione beads, 16-mer random dsDNA library, 0.1% formaldehyde crosslink after washing; high values mean tight binding
# FEV = target: T1, FEV (Homo sapiens, UniProt Q99581 1-238); conditions: protein: recombinant; tags: N-terminal GST; dsDNA, one strand shown
# T1 sequence: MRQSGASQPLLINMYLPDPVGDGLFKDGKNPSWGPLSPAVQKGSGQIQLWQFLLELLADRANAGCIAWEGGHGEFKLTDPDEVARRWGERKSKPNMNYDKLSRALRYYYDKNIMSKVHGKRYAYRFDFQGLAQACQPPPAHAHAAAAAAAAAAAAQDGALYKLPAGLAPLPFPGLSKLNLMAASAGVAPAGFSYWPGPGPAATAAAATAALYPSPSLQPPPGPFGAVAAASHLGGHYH
# Method in brief: (§1)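 Beads coated with glutathione captured GST-fused human transcription factors that had been expressed in yeast, and the factors were then given DNA barcodes and pooled with a tag-only sample. The pools were incubated with 200 nmole of a random double-stranded 16-mer DNA library in Tris/NaCl/DTT/glycerol buffer for 30 min at room temperature, washed, crosslinked with 0.1% formaldehyde and proximity-ligated with BsaI/T4 ligase at 37 °C for 1 h. PCR amplification and Illumina NextSeq500 sequencing came last. Binding signal is each hexamer's read frequency for a factor divided by its frequency for the tag-only sample.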
# ETV5 = ETV5 (Homo sapiens, UniProt P41161 1-510); conditions: protein: recombinant; tags: N-terminal GST; dsDNA, one strand shown
# ETV5, sequence (P41161 whole entry): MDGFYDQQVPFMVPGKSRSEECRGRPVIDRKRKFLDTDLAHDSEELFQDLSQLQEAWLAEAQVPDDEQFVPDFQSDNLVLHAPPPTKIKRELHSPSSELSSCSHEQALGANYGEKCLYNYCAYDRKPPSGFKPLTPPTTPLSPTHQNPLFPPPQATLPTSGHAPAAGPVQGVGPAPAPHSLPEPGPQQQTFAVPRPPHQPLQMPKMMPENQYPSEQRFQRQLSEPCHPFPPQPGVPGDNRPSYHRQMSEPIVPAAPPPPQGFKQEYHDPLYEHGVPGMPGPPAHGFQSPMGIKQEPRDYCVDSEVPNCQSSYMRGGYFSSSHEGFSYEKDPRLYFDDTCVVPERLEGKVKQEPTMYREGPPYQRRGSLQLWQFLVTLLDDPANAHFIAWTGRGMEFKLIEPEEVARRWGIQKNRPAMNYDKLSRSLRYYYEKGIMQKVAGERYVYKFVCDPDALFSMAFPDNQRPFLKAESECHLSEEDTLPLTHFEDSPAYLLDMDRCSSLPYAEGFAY
# Method in brief: as §1
# HSF1 = HSF1 (Homo sapiens, UniProt Q00613 1-529); conditions: protein: recombinant; tags: N-terminal GST; chain copies: 3; dsDNA, one strand shown
# HSF1, sequence (Q00613 whole entry): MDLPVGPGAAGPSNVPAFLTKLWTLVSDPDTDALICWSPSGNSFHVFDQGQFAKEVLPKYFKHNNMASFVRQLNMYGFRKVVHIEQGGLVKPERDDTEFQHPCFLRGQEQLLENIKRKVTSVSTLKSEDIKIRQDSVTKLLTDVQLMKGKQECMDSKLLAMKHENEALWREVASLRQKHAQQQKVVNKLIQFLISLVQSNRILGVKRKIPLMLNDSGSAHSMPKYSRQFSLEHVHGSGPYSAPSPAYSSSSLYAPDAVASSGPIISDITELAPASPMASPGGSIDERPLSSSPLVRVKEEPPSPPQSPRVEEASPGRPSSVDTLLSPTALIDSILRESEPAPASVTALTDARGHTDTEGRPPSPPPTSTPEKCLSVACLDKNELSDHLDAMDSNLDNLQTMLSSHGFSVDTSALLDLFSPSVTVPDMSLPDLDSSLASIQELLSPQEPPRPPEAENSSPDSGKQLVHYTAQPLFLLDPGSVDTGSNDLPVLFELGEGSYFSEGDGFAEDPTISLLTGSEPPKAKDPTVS
# Method in brief: as §1
# SPIC = target: T2, SPIC (Homo sapiens, UniProt Q8N5J4 1-248); conditions: protein: recombinant; tags: N-terminal GST; dsDNA, one strand shown
# T2 sequence: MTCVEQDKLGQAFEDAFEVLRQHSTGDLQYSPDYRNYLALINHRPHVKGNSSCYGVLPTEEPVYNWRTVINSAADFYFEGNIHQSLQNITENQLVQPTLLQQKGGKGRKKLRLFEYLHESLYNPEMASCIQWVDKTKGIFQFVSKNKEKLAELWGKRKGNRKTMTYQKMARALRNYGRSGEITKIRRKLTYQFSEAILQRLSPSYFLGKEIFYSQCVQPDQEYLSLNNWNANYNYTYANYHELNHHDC
# Method in brief: as §1
# ELF4 = ELF4 (Homo sapiens, UniProt Q99607 1-663); conditions: protein: recombinant; tags: N-terminal GST; dsDNA, one strand shown
# ELF4, sequence (Q99607 whole entry): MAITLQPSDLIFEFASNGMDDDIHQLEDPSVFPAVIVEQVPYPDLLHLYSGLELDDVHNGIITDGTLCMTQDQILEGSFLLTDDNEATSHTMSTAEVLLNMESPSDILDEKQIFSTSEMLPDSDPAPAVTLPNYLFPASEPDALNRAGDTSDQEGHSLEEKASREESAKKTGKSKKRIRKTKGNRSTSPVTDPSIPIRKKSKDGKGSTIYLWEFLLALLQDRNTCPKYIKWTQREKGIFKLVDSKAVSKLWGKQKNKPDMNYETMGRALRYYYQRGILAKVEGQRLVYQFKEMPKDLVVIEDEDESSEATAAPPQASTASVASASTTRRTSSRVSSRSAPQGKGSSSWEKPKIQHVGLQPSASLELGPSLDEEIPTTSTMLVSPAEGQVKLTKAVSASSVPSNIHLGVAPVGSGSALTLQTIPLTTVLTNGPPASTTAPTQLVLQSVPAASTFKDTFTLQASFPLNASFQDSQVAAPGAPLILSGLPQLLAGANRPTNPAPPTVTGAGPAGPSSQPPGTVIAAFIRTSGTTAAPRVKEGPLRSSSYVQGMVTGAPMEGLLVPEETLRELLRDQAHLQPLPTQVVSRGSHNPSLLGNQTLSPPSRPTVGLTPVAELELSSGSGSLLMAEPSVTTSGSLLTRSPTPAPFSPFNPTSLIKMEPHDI
# Method in brief: as §1
# ELK4 = target: T3, ELK4 (Homo sapiens, UniProt P28324-2 1-405); conditions: protein: recombinant; tags: N-terminal GST; dsDNA, one strand shown
# T3 sequence: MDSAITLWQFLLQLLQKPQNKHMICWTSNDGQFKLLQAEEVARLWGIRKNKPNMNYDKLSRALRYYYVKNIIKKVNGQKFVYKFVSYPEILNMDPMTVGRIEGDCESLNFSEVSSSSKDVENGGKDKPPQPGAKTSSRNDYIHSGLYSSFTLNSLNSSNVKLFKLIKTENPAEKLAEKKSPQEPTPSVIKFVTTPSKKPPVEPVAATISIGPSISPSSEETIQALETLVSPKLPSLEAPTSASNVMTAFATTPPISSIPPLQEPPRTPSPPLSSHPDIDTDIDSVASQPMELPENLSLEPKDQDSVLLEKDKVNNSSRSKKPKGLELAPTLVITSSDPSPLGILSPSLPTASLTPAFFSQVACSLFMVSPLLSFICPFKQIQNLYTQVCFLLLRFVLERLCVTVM
# Method in brief: as §1
# ETV2 = target: T4, ETV2 (Homo sapiens, UniProt O00321 1-342); conditions: protein: recombinant; tags: N-terminal GST; dsDNA, one strand shown
# T4 sequence: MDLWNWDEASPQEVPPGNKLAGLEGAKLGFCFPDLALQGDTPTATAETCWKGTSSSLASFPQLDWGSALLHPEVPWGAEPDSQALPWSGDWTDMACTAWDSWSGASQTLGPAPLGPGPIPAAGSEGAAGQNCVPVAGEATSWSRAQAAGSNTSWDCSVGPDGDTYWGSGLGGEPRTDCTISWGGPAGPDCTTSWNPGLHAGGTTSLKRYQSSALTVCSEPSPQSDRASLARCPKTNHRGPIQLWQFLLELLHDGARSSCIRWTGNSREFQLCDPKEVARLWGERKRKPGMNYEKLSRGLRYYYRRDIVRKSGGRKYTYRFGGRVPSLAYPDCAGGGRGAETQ
# Method in brief: as §1
# ELF3 = target: T5, ELF3 (Homo sapiens, UniProt P78545 1-371); conditions: protein: recombinant; tags: N-terminal GST; dsDNA, one strand shown
# T5 sequence: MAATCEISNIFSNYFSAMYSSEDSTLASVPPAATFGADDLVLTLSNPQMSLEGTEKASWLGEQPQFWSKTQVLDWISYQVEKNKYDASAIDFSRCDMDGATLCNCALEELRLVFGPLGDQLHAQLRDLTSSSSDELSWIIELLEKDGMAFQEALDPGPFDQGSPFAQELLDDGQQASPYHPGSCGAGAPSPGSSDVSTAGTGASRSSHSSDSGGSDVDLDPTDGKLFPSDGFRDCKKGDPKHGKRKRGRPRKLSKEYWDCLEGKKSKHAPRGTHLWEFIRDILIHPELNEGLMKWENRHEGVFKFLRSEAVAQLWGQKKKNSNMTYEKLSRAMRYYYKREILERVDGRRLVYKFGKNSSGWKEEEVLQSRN
# Method in brief: as §1
# CRX = CRX (Homo sapiens, UniProt O43186 1-299); conditions: protein: recombinant; tags: N-terminal GST; dsDNA, one strand shown
# CRX, sequence (O43186 whole entry): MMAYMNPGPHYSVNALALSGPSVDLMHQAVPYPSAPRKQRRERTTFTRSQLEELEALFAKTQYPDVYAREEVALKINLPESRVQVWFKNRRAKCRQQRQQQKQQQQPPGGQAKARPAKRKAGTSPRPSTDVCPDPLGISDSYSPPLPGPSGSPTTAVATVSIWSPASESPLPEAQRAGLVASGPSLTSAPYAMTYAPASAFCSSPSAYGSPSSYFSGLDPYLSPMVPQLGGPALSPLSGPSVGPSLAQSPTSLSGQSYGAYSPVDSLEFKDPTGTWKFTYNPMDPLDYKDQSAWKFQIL
# Method in brief: as §1
# ETV1 = ETV1 (Homo sapiens, UniProt P50549 1-477); conditions: protein: recombinant; tags: N-terminal GST; dsDNA, one strand shown
# ETV1, sequence (P50549 whole entry): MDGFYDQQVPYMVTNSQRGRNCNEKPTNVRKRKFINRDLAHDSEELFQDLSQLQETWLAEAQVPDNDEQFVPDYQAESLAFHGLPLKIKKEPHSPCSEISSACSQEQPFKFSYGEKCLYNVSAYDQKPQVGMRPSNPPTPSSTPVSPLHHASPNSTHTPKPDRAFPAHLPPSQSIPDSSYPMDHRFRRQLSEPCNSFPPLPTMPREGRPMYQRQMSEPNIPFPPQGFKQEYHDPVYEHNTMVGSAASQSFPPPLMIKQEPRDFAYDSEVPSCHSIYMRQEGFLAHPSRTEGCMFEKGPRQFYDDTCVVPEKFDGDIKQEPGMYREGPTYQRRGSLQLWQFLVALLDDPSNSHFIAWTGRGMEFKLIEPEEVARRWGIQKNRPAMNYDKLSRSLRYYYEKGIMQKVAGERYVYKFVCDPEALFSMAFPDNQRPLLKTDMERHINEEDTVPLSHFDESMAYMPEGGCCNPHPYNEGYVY
# Method in brief: as §1
# ERF = target: T6, ERF (Homo sapiens, UniProt P50548 1-548); conditions: protein: recombinant; tags: N-terminal GST; dsDNA, one strand shown
# T6 sequence: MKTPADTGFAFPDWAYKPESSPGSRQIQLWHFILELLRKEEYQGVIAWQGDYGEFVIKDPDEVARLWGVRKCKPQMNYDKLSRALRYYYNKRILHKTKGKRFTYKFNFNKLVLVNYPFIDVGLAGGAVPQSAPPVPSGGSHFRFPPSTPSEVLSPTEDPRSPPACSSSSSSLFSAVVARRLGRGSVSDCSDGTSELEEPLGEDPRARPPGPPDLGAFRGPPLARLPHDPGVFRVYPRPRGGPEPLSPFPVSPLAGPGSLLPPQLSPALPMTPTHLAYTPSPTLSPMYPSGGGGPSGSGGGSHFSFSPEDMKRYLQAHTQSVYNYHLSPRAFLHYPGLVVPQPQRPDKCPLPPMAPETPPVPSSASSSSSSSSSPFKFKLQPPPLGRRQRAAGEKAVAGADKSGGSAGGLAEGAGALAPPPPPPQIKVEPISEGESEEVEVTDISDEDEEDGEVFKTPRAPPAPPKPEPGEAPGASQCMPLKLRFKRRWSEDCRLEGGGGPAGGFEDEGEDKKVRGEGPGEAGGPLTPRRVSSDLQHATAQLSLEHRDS
# Method in brief: as §1
# ETV3L = target: T7, ETV3L (Homo sapiens, UniProt Q6ZN32 1-361); conditions: protein: recombinant; tags: N-terminal GST; dsDNA, one strand shown
# T7 sequence: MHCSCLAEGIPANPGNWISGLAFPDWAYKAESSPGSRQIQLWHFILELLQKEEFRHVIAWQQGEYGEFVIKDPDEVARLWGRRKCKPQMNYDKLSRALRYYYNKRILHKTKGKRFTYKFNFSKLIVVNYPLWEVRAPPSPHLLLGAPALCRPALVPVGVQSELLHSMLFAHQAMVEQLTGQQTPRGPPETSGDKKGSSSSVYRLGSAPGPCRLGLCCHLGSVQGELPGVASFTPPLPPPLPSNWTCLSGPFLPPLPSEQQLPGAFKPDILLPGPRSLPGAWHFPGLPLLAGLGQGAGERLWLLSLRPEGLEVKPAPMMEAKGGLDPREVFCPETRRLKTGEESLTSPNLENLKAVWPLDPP
# Method in brief: as §1
# ETS2 = target: T8, ETS2 (Homo sapiens, UniProt P15036 1-469); conditions: protein: recombinant; tags: N-terminal GST; dsDNA, one strand shown
# T8 sequence: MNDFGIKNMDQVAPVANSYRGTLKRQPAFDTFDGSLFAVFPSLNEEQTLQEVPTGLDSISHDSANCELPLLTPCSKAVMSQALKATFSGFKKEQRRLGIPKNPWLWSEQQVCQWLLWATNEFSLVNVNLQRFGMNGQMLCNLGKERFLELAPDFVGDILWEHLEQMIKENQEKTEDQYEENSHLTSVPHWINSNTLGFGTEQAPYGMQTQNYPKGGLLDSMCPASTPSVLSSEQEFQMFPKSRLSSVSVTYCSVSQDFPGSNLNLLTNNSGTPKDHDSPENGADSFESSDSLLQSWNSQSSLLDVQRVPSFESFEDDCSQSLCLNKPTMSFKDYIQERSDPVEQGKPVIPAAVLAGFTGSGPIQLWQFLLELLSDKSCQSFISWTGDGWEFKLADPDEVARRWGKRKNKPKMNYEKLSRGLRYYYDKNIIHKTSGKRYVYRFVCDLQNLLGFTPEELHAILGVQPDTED
# Method in brief: as §1
# SPDEF = target: T9, SPDEF (Homo sapiens, UniProt O95238 1-335); conditions: protein: recombinant; tags: N-terminal GST; dsDNA, one strand shown
# T9 sequence: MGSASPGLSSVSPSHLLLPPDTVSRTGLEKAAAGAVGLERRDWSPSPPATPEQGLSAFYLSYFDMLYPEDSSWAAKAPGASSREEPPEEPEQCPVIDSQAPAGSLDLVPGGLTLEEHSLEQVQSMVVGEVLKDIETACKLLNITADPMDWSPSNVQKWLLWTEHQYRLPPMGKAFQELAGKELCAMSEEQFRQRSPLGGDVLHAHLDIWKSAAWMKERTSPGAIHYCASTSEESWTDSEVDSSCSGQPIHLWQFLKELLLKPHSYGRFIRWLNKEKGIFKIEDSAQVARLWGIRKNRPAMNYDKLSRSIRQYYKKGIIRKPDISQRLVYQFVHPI
# Method in brief: as §1
# ETV7 = target: T10, ETV7 (Homo sapiens, UniProt Q9Y603 1-341); conditions: protein: recombinant; tags: N-terminal GST; dsDNA, one strand shown
# T10 sequence: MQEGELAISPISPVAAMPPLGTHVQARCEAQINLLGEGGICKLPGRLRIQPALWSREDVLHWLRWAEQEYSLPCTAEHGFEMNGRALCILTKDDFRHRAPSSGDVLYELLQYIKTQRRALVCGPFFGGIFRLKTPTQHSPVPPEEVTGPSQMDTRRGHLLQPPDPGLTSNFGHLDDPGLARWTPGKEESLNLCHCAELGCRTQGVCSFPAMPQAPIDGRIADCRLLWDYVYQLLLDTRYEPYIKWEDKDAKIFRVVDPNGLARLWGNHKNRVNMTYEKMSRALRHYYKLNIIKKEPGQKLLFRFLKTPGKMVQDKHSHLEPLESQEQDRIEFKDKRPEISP
# Method in brief: as §1
# ELF5 = target: T11, ELF5 (Homo sapiens, UniProt Q9UKW6-2 1-255); conditions: protein: recombinant; tags: N-terminal GST; dsDNA, one strand shown
# T11 sequence: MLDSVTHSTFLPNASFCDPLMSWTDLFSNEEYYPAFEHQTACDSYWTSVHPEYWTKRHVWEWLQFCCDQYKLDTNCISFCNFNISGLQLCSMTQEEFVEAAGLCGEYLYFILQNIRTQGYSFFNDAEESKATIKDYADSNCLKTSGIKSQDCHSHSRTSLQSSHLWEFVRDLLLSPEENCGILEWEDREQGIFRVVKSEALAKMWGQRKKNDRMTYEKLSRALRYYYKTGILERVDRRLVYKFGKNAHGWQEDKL
# Method in brief: as §1
# ETV3 = target: T12, ETV3 (Homo sapiens, UniProt P41162-2 1-143); conditions: protein: recombinant; tags: N-terminal GST; dsDNA, one strand shown
# T12 sequence: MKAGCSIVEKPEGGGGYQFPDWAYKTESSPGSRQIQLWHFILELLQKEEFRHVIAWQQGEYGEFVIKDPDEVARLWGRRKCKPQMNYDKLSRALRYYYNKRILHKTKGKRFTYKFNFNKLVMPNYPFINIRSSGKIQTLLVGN
# Method in brief: as §1
# ETV6 = ETV6 (Homo sapiens, UniProt P41212 1-452); conditions: protein: recombinant; tags: N-terminal GST; dsDNA, one strand shown
# ETV6, sequence (P41212 whole entry): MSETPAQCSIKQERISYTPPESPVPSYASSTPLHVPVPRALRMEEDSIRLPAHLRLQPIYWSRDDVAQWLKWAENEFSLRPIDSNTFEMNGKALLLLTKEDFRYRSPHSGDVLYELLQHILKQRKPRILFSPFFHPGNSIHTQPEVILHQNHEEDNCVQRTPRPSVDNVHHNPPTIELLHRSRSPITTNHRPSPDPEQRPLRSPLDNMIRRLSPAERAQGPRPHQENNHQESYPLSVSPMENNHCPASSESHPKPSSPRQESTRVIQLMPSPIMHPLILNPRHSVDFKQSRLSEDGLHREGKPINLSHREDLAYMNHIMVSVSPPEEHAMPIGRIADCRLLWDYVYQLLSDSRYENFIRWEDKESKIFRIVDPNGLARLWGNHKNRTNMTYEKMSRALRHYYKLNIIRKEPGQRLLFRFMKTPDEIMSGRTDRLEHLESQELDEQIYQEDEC
# Method in brief: as §1
sequence,measurement,setting,value
TTAAAC,binding signal,FEV,"1.21 fold enrichment (6-mer frequency, TF over GST control)"
same,binding signal,ETV5,"1.29 fold enrichment (6-mer frequency, TF over GST control)"
same,binding signal,HSF1,"1.7 fold enrichment (6-mer frequency, TF over GST control)"
same,binding signal,SPIC,"1.05 fold enrichment (6-mer frequency, TF over GST control)"
same,binding signal,ELF4,"1.21 fold enrichment (6-mer frequency, TF over GST control)"
same,binding signal,ELK4,"1.26 fold enrichment (6-mer frequency, TF over GST control)"
same,binding signal,ETV2,"1.26 fold enrichment (6-mer frequency, TF over GST control)"
same,binding signal,ELF3,"1.19 fold enrichment (6-mer frequency, TF over GST control)"
same,binding signal,CRX,"2.58 fold enrichment (6-mer frequency, TF over GST control)"
same,binding signal,ETV1,"1.24 fold enrichment (6-mer frequency, TF over GST control)"
same,binding signal,ERF,"1.39 fold enrichment (6-mer frequency, TF over GST control)"
same,binding signal,ETV3L,"1.36 fold enrichment (6-mer frequency, TF over GST control)"
same,binding signal,ETS2,"1.2 fold enrichment (6-mer frequency, TF over GST control)"
same,binding signal,SPDEF,"1.18 fold enrichment (6-mer frequency, TF over GST control)"
same,binding signal,ETV7,"1.14 fold enrichment (6-mer frequency, TF over GST control)"
same,binding signal,ELF5,"1.18 fold enrichment (6-mer frequency, TF over GST control)"
same,binding signal,ETV3,"1.23 fold enrichment (6-mer frequency, TF over GST control)"
same,binding signal,ETV6,"1.3 fold enrichment (6-mer frequency, TF over GST control)"
